The record followed here is PubChem BioAssay (EPA / NIEHS).

Molecules are shown by their SMILES. Records with an inconclusive call do not appear. Activity calls are given as the source filed them. The calls were made as follows: active = hit-call score of the fitted dose curve at least 0.9, where 1 is the maximum; inconclusive = response in the unintended direction; inactive = score below 0.9.

Peroxisome proliferator-activated receptor gamma (Homo sapiens), sequence (P37231 whole entry, looked up): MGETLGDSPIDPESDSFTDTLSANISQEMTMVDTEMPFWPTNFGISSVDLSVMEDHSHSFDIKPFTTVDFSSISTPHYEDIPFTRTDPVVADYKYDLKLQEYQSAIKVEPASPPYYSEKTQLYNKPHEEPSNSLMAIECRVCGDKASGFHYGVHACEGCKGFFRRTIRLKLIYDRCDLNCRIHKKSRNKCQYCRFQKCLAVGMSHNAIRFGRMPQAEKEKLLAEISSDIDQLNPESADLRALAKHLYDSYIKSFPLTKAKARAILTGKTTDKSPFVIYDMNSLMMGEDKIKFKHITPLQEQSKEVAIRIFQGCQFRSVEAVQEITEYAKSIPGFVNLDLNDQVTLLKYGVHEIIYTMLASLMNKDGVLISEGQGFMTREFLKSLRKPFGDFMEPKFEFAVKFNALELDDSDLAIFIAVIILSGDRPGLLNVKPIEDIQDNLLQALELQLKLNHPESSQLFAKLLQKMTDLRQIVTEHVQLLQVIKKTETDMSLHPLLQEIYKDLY

The test deals with Peroxisome proliferator-activated receptor gamma (Homo sapiens) (UniProt P37231). Nature of the test: ATG_PPARg_TRANS: Attagene TRANS-FACTORIAL HepG2 Assay for human Peroxisome Proliferator-activated Receptor-gamma (PPARg) (AID 2283007). As for the experimental part:
ATG_TRANS is a cell-based, multiplexed-readout assay that uses HepG2, a human liver cell line, with measurements taken at 24 hours after chemical dosing in a 24-well plate.ATG_PPARg_TRANS is one of 30 assay component(s) measured or calculated from the ATG_TRANS assay. It is designed to make measurements of mRNA induction, a form of inducible reporter, as detected with fluorescence intensity signals by Reverse transcription polymerase chain reaction (RT-PCR) and Capillary electrophoresis technology.Data from the assay component ATG_PPARg_TRANS was analyzed into 1 assay endpoint. This assay endpoint, ATG_PPARg_TRANS, was analyzed in the positive analysis fitting direction relative to DMSO as the negative control and baseline of activity. Using a type of inducible reporter, measures of mRNA for gain-of-signal activity can be used to understand the reporter gene at the transcription factor-level as they relate to the gene PPARG. Furthermore, this assay endpoint can be referred to as a primary readout, because this assay has produced multiple assay endpoints where this one serves a reporter gene function. To generalize the intended target to other relatable targets, this assay endpoint is annotated to the nuclear receptor intended target family, where the subfamily is non-steroidal.
Human liver HepG2 cells are transiently transfected with multiple reporter transcription units (MRTUs) in 6-well plates using FuGene 6 reagent (Roche; 3 ml FuGene/1 mg DNA). The MRTU constructs are regulated by a cis-regulating element (promoter). […] A major difference between the CIS and TRANS system is that in CIS activities of endogenous TFs are measured, whereas the TRANS assay evaluates changes in activities of exogenous, chimeric NR-Gal4 proteins. […] At the end of 24 hour incubation, total RNA was isolated using TriZol reagent (Invitrogen). The isolated RNA is then reverse-transcribed using oligo(dT) primer and Mo-MLV reverse transcriptase (Invitrogen) with DNAse I (Ambion) treatment for 30 min. The one-tenth of the produced cDNA was amplified by PCR using Taq DNA polymerase (Invitrogen) and two reporter sequence-specific primers. The PCR products were fluorescently labeled by primer extension with 6-arboxyfluorescein (6-FAM) 5'-labeled reporter sequence-specific primer (2 min at 95 C, 20 s at 68 C and 10 min at 72 C) and these products were digested with 5U of HpaI (New England Biolabs) for 2h at 37 C. The fragments were purified using Qiaquick PCR columns (Qiagen), analyzed on an ABI 3130xL genetic analyzer (Applied Biosystems) with peak positions identified by using a set of X-rhodamine (ROX)-labeled MapMarker1000 molecular weight standards (BioVentures). The raw capillary electrophoresis data was processed using Attagraph software (Attagene).
As for `Nc1ccccc1C(=O)OCCc1ccccc1`, the concentration at half-maximal activity (AC50) is 24.9 µM (active). On to `Nc1ccc([N+](=O)[O-])cc1N`, for which the result was inactive. The same measure, in the same setting: under `CC(C)(O)C#N` stands “inactive”.

`C=C(Cl)CCl`: the outcome was inactive. With `ClC1=C(Cl)[C@]2(Cl)[C@@H]3[C@@H](Cl)[C@H](Cl)C[C@@H]3[C@@]1(Cl)C2(Cl)Cl`, the outcome was inactive. Same read-out and setting: under `CCc1cc(C)cc(CC)c1-c1c(OC(=O)C(C)(C)C)n2n(c1=O)CCOCC2` stands “inactive”.

On to `O=c1c2ccccc2c(=O)c2c1cc(Cl)c1[nH]c3c([nH]c12)c(Cl)cc1c(=O)c2ccccc2c(=O)c13`, for which the AC50 is 40.5 µM (active). Regarding `O=C(O)CCl`, the outcome was inactive. For the compound `c1ccc(Nc2ccc3ccccc3c2)cc1`, the AC50 is 18 µM (active). Same read-out and setting: under `NNc1ccccc1` stands 29.2 µM (active); under `COC(C)(C)CCC[C@H](C)C/C=C/C(C)=C/C(=O)OC(C)C`, 7.82 µM (active).

As to `c1ccc(P(c2ccccc2)c2ccccc2)cc1`, the call was inactive.

For the compound `O=C(O)COc1ccccc1`, the compound was called inactive. The same measure, in the same setting: under `CC(=O)c1cc2c(cc1C)C(C)(C)C(C)CC2(C)C` (stereo not given) stands “inactive”. In the case of `Cl/C=C\CCl`, the outcome was inactive.

In the case of `CC1(C)C(=O)NC(=O)NC1=O`, the compound was called inactive.

Consider `C[N+](C)=CCl`, for which the result was inactive. On the same count and under the same terms, under `CN(C)CCC#N` stands “inactive”.

Take `C=CC(=O)OCCCCOC(=O)C=C`: the AC50 is 2.14 µM (active). Same read-out and setting: under `O=[N+]([O-])c1cc(C(F)(F)F)c(Cl)c([N+](=O)[O-])c1Cl` stands 8.34 µM (active). Consider `C[N+](=O)[O-]`, for which the call was inactive. The same measure, in the same setting: as for `[CH3][Sn]([CH3])([Cl])[Cl]`, the entry is “inactive”; as for `[CH3][Sn]([Cl])([Cl])[Cl]`, “inactive”. Consider `Nc1ccccc1C(=O)Oc1ccc2ccccc2c1`, for which the AC50 is 54.9 µM (active).

As for `CC(C)(C)C(=O)CCl`, the AC50 is 25.7 µM (active). Same read-out and setting: under `SCc1ccco1` stands 27.9 µM (active).

Regarding `[Cl-].[Cl-].[Cl-].[Yb+3]`, the call was inactive. On the same count and under the same terms, as for `C=C(Cl)Cl`, the entry is “inactive”; as for `CCOP(=O)(OCC)OCC`, “inactive”. As for `O=C(CCl)c1ccccc1`, the AC50 is 16.4 µM (active). For the compound `O=S(=O)(O)OOS(=O)(=O)O`, the compound was called inactive. `Cc1ccc(C)c2ccccc12`: the outcome was inactive. As for `O=C1C(Cl)=C(Cl)C(=O)C(Cl)=C1Cl`, the outcome was inactive. In the case of `O=[N+]([O-])c1cc([N+](=O)[O-])c2ccccc2c1`, the concentration at half-maximal activity (AC50) was 6.62 µM (active). Consider `O=CNC(N1CCN(C(NC=O)C(Cl)(Cl)Cl)CC1)C(Cl)(Cl)Cl` (stereo not given), for which the compound was called inactive. On the same count and under the same terms, under `Nc1c(Cl)c(Cl)c(Cl)c(Cl)c1Cl` stands “inactive”. Regarding `CC(=O)C=Cc1ccccc1`, the concentration at half-maximal activity (AC50) is 27 µM (active). The same measure, in the same setting: as for `CC(C)(c1cc(Cl)c(O)c(Cl)c1)c1cc(Cl)c(O)c(Cl)c1`, the figure is 3.75 µM (active).

As for `N#Cc1cccc(C#N)c1`, the compound was classed as inactive. `CCOP(O)OCC`: the call was inactive.
